Results as given in PubChem BioAssay (NCATS).
Records with an inconclusive call do not appear. The source made the active and inactive calls. Calls follow the shape of the dose curve; as a rule, active = well fitted curve in the direction sought with a large enough effect; inconclusive = small, poorly fitted or top-dose-only effect, or another doubt; inactive = no such curve, though single readings can be large; an effect the other way counts as inactive or inconclusive. Numbered stars: 1 amine (or outer) side, 2 acyl side, 3 side chain; on linkers, the order of the positions; unused ones are H or OH. Square brackets hold non-standard residues; d marks the D form. Peptide text beside a SMILES is read from it. * marks the point of attachment. ξ: configuration not given here. X9 = CCC(C)(N*)C(=O)C1CC[C@@H](C(=O)N[C@@H](Cc2ccccc2)C(=O)NCC(=O)O)N1; X8 = O=C([C@@H]1CC(O)CN1[*:1])[*:2]; aIle = CC[C@@H](C)[C@H](N)C(=O)O; Thr(3ξ) = CC(O)[C@H](N)C(=O)O; ξIva = CCC(C)(N)C(=O)O; Aib = CC(C)(N)C(=O)O

Legend:
[1] = target: Cellular tumor antigen p53 (Homo sapiens) (UniProt P04637); test: Primary qHTS for small molecule compounds that upregulate eGFP-tagged delta133p53alpha (in N-terminal) cells. (AID 2060322); details: NCI-H358 eGFP-delta133p53alpha fluorescence, 24 h; activation: stronger effect = higher value;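 also: cells pre-induced with doxycycline then dosed without doxycycline; series mostly up to about 56 µM; 0% = DMSO vehicle and 100% = reference activator; nearly all actives have a fitted effect of over 75% in size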
Sequence of Cellular tumor antigen p53 (Homo sapiens) (P04637 whole entry, looked up): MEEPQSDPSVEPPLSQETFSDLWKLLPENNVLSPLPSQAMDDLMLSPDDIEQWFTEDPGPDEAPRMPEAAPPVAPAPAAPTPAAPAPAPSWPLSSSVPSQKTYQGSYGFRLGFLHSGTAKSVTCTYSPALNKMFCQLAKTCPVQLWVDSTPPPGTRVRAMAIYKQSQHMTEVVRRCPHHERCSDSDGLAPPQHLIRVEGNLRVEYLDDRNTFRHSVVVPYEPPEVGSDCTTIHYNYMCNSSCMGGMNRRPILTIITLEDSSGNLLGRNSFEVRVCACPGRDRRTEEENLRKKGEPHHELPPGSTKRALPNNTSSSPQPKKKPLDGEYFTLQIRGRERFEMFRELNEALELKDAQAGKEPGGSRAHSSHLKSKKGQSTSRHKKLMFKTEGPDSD
Outline: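 NCI-H358 cells pre-induced 24 h with 10 ng/ml doxycycline for eGFP-delta133p53alpha, plated dox-free and exposed 24 h at 37C to titrated compounds. Fixed, Hoechst-stained; gated GFP peak intensity by laser scanning cytometry, normalized to DMSO (0%) and 57.5 uM 5-azacytidine (100%).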

[2] = target: Aldehyde dehydrogenase, mitochondrial (Homo sapiens) (UniProt P05091); test: qHTS for Inhibitors of the Aldehyde Dehydrogenase Family (ALDH2) Primary screen (AID 2061308);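 also: plate controls were vehicle for no effect and reference inhibitor for full effect; nearly all actives have a fitted effect of over 55% in size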
[3] = target: Retinaldehyde dehydrogenase 3 (Homo sapiens) (UniProt P47895); test: qHTS for Inhibitors of the Aldehyde Dehydrogenase Family (ALDH1A3) Primary screen (AID 2061315);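 also: plate controls were DMSO vehicle for no effect and reference inhibitor for full effect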

C/C(=C/CO)CC[C@@H]1[C@@]2(C)CCC[C@](C)(C(=O)O)C2CC[C@@]1(C)O (stereo partly drawn)
inactive: activation [1] 27.7% | Potency [2] | Potency [3]

CN1CCN(S(=O)(=O)c2ccc(-c3cnc(N)c(C(=O)Nc4cccnc4)n3)cc2)CC1
inactive: activation [1] -18.8% | Potency [2] | Potency [3]

COC1C(CO)OC(n2cnc3c(=O)[nH]cnc32)C1O (stereo not drawn)
inactive: activation [1] -12.2% | Potency [2] | Potency [3]

C[C@@H]1O[C@@H](O[C@H]2[C@H](O)[C@@H](C(=O)O)O[C@@H](O[C@H]3CC[C@@]4(C)C(CC[C@]5(C)C4CC=C4C6CC(C)(C)CC[C@]6(C(=O)O)CC[C@]45C)C3(C)C)[C@@H]2O[C@@H]2O[C@H](CO)[C@@H](O)[C@H](O)[C@H]2O)[C@H](O)[C@H](O)[C@H]1O (stereo partly drawn)
inactive: activation [1] -2.29% | Potency [2] | Potency [3]

CC[C@@H](C)[C@H](NC(=O)C(C)(C)NC(=O)[C@H](CCC(N)=O)NC(=O)C(C)(CC)NC(=O)[C@H](Cc1c[nH]c2ccccc12)NC(C)=O)C(=O)N[C@H](C(=O)NC(C)(C)C(=O)N[C@@H](CC(C)C)C(=O)NC(C)(C)C(=O)N1CCC[C@H]1C(=O)N[C@@H](CCC(N)=O)C(=O)NC(C)(C)C(=O)N1CC(O)C[C@H]1C(=O)NC(C)(CC)C(=O)C1CC[C@@H](C(=O)N[C@@H](Cc2ccccc2)C(=O)NCC(=O)O)N1)C(C)O (stereo partly drawn) (Ac-W[ξIva]Q[Aib][aIle][Thr(3ξ)][Aib]L[Aib]PQ[Aib][X8]-X9)
inactive: activation [1] 3.57% | activity change, negative = inhibition [2] -2.86% [at 11.2 µM] | activity change, negative = inhibition [3] 18.1% [at 11.2 µM]

CC1=COC(OC2OC(CO)C(O)C(O)C2O)C2C(CO)CC(OC(=O)/C=C/c3ccc(O)cc3)C12 (stereo not drawn)
inactive: activation [1] -9.16% | Potency [2] | Potency [3]

CC(=O)OC1CC(=O)C2(C)C3CC4=C(OC(C)CC4=O)OC3(C)CCC2C1(C)C (stereo not drawn)
inactive: activation [1] -6.11% | Potency [2] | Potency [3]

C=C1C2CCC3CC2(CC(O)C2(O)C1CC(OC1OC(CO)C(O)C(O)C1O)C2(C)C)CC3(C)O (stereo not drawn)
inactive: activation [1] 19.6% | Potency [2] | Potency [3]

O=C(COc1cccc2c(=O)[nH]ccc12)c1ccccc1
inactive: activation [1] -14.5% | Potency [2] | Potency [3]

C=C1C(OC(C)=O)CCC2(C)CC3(OC)OC(=O)C(C)=C3CC12 (stereo not drawn)
inactive: activation [1] 17.9% | Potency [2] | Potency [3]

C#Cc1cnc2[nH]c(=O)n(C(CC)CC)c2n1
inactive: activation [1] -4.77% | Potency [2] | Potency [3]

CC1=C2CC(C)(C)CC2C(O)C2=C(C1)C(=O)OC2O (stereo not drawn)
inactive: activation [1] -7.14% | Potency [2] | Potency [3]

CC(O)C/C=C/C=C/C(=O)OC1C=C2COC(=O)C2(O)C2(C)CCCC(C)(C)C12 (stereo not drawn)
inactive: activation [1] 5.34% | Potency [2] | Potency [3]

CC1(C(=O)O)CCCC2(C)C1CCC13CC(CCC21)C1(CO)OC31 (stereo not drawn)
inactive: activation [1] -9.16% | Potency [2] | Potency [3]

CCOc1ccc(S(=O)(=O)N2CCCCCC2)c2ccccc12
inactive: activation [1] -13.7% | Potency [2] | Potency [3]

C/C(=C\CCC(C)(O)c1ccc(C)cc1)C(=O)O (stereo not drawn)
inactive: activation [1] -12.2% | Potency [2] | Potency [3]

C=C1CC[C@H]2[C@@](C)(CCC[C@@]2(C)C(=O)O)[C@@H]1CCC(C)CCO (stereo partly drawn)
inactive: activation [1] 9.16% | Potency [2] | Potency [3]

CC1OC(OC2C(O)C(OC3CCC4(C)C(CCC5(C)C4CC=C4C6CC(C)(COC7OC(CO)C(O)C(O)C7O)CC(O)C6(C)CCC45C)C3(C)C)OC(C(=O)O)C2O)C(O)C(O)C1OC1OCC(O)C(O)C1O (stereo not drawn)
inactive: activation [1] -4.46% | Potency [2] | Potency [3]

CC(=O)O[C@H]1C[C@@]2(C)[C@@H](C[C@@H](O)[C@H]3[C@@]4(C)CC[C@@H](O)[C@@H](C)[C@@H]4CC[C@@]32C)/C1=C(\CCC=C(C)C)C(=O)O
inactive: activation [1] 9% | Potency [2] | Potency [3]

CC1=C(C(=O)O)/C(=C\CO[C@@H]2O[C@H](CO)[C@@H](O)[C@H](O)[C@H]2O)C(OC(=O)/C=C\c2ccc(O)cc2)C1 (stereo partly drawn)
inactive: activation [1] 8.93% | Potency [2] | Potency [3]

CC(C)C[C@@H](N)C(=O)N[C@H]1C(=O)N[C@@H](CC(N)=O)C(=O)N[C@H]2C(=O)N[C@H]3C(=O)N[C@H](C(=O)N[C@H](C(=O)O)c4cc(O)cc(O)c4-c4cc3ccc4O)[C@H](O)c3ccc(c(Cl)c3)Oc3cc2cc(c3O[C@@H]2O[C@H](CO)[C@@H](O)[C@H](O)[C@H]2O[C@H]2C[C@](C)(N)[C@H](O)[C@H](C)O2)Oc2ccc(cc2Cl)[C@H]1O
inactive: activation [1] 6.33% | Potency [2] | Potency [3]
